From PubChem BioAssay (EPA / NIEHS) come the findings set out here.

Test [1] concerns the target human CYP19A1, CYP19A1 (gene 1588) (UniProt P11511). Description: NVS_ADME_hCYP19A1: NovaScreen (NVS) CYP450-related Enzyme Activity (ADME) Assay for human CYP19A1 (AID 2283098; active = hit-call score of the fitted dose curve at least 0.9, where 1 is the maximum;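 as to AC50: potency for inhibitors seen as loss of fluorescent enzyme signal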). Summed up: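 Primary testing was in duplicate at a single 10 uM concentration, with actives followed up in concentration-response series. Fluorescence read-out of recombinant enzyme activity at 0.5 h, cell-free. Acetonitrile was the negative-control baseline.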

Read-out in test [2]: E-selectin (Homo sapiens) (UniProt P16581)
Description: BSK_SAg_Eselectin: BioMAP Diversity Plus: SAg Assay for Eselectin Biomarker Activity (AID 2283091). To be noted: primary human HUVEC with PBMC; actives raise or lower the signal. Summed up:
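Human umbilical vein endothelial cells co-cultured with peripheral blood mononuclear cells, SAg system. E-selectin is measured by ELISA 24 h after dosing and fitted bidirectionally against DMSO. Cytotoxicity is checked by SRB staining of parallel cultures.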

A short description of test [3]: BSK_SAg_PBMCCytotoxicity: PBMC Cytotoxicity Assessment in the BioMAP Diversity Plus: SAg Assay (AID 2283093).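 Also: PBMC viability measured as Alamar Blue reduction fluorescence at 546/580 nm; fitted both ways against DMSO so a hit may be loss or gain of signal.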 The following applies: primary human HUVEC with PBMC. Summed up:
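Alamar Blue reduction (6 h, ex/em 546/580 nm) read after 90 h culture of PBMC pre-dosed 1 h then stimulated with SEB plus TSST-1, 20 ng/mL each. Gain or loss of signal fitted relative to DMSO.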

Read-out in test [4]: Interleukin-8 (IL8), CXCL8 (gene 3576)
Description: BSK_SAg_IL8: BioMAP Diversity Plus: SAg Assay for Interleukin-8 (IL8) Biomarker Activity (AID 2283094). The following applies: primary human HUVEC with PBMC; actives raise or lower the signal. Summed up: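 ELISA readout of IL-8 from a superantigen-activated endothelial/PBMC primary human co-culture, taken 24 h post-dosing and fitted in both directions against DMSO; parallel SRB total-protein staining flags overt cytotoxicity.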

Test [5] can be described thus: BSK_SAg_Proliferation: Cell Proliferation Assessment in the BioMAP Diversity Plus: SAg Assay (AID 2283095).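 Also: relative cell number as total protein by SRB absorbance in sub-confluent culture.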 To be noted: primary human HUVEC with PBMC. Summed up: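 Relative cell number in the endothelial cell/PBMC co-culture was quantified at 96 h by SRB staining (0.1% SRB, 10% TCA fixation, read at 560 nm). Curves were fitted in both directions relative to DMSO baseline.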

A short description of test [6]: BSK_SAg_SRB: Viability Assessment in the BioMAP Diversity Plus: SAg Assay (AID 2283096).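 Also: cells read one day after compound addition; hits may be either gain or loss of signal compared with DMSO.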 The following applies: primary human HUVEC with PBMC. Summed up: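 SRB absorbance at 560 nm served as the viability read-out. Cells (HUVEC plus peripheral blood mononuclear cells) were TCA-fixed and stained 24 h post-dosing; activity fitted in both directions against DMSO controls.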

Test [7] deals with human CYP2D6, CYP2D6 (gene 1565) (UniProt P10635). Description: NVS_ADME_hCYP2D6: NovaScreen (NVS) CYP450-related Enzyme Activity (ADME) Assay for human CYP2D6 (AID 2283107; active = hit-call score of the fitted dose curve at least 0.9, where 1 is the maximum). Summed up:
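Cell-free assay using recombinant human CYP2D6 expressed in insect cells, with a fluorogenic substrate read after 1 h. Primary screen in duplicate at 10 uM; actives followed up in concentration series. Loss of signal fitted relative to acetonitrile.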

Test [8] concerns the target Cytochrome P450 2C19 (Homo sapiens) (UniProt P33261). Description: NVS_ADME_hCYP2C19: NovaScreen (NVS) CYP450-related Enzyme Activity (ADME) Assay for human CYP2C19 (AID 2283113; active = hit-call score of the fitted dose curve at least 0.9, where 1 is the maximum;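 also: potency for inhibition seen as loss of fluorescent signal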). Summed up: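 Cell-free recombinant human CYP2C19 from insect cells, fluorescent substrate; activity read by fluorescence intensity 1 h after dosing. Primary screen in duplicate at 10 uM; actives retested in concentration series. Signal loss versus acetonitrile negative control.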

The target of test [9] is human Ephrin type-A Receptor 1 (EphA1), EPHA1 (gene 2041) (UniProt P21709). Description: NVS_ENZ_hEphA1: NovaScreen (NVS) Enzymatic Assay for human Ephrin type-A Receptor 1 (EphA1) (AID 2283158; active = hit-call score of the fitted dose curve at least 0.9, where 1 is the maximum;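 also: activity is signal loss versus DMSO meaning EphA1 kinase inhibition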). Summed up:
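Cell-free kinase activity with recombinant protein, 1 hour after dosing; product separated by electrophoretic mobility shift, fluorescence read. Primary screen at 25 uM in duplicate; hits run as concentration-response up to 50 uM, relative to DMSO.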

The target in test [10] is human Beta-secretase (BACE), BACE1 (gene 23621) (UniProt P56817). Description: NVS_ENZ_hBACE: NovaScreen (NVS) Enzymatic Assay for human Beta-secretase (BACE) (AID 2283140; active = hit-call score of the fitted dose curve at least 0.9, where 1 is the maximum;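 also: hits are inhibitors that reduce fluorescent substrate signal versus DMSO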). Summed up: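 Enzyme from SF9 cells was incubated 1 hour with compound and fluorogenic substrate, activity read by fluorescence. Single-concentration duplicates at 25 uM preceded concentration-response follow-up; fitting relative to DMSO baseline.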
Sequence of human Beta-secretase (BACE), BACE1 (gene 23621) (P56817 whole entry, looked up): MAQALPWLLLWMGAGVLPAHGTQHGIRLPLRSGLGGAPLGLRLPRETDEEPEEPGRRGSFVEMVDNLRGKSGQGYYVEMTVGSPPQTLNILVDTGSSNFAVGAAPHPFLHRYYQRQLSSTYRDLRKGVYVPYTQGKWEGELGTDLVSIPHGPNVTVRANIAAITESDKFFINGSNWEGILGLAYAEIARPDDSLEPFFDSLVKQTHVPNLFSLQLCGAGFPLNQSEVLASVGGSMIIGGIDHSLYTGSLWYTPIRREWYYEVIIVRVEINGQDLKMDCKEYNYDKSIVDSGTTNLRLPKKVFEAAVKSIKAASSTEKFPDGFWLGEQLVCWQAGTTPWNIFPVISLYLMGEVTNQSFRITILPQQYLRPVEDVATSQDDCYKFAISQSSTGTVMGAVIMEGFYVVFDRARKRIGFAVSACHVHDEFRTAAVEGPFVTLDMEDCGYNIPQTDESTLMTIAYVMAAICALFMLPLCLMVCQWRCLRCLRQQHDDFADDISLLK

In test [11] the target is human Dual Specificity Protein Phosphatase 3 (DUSP3), DUSP3 (gene 1845) (UniProt P51452). The test is described as follows: NVS_ENZ_hDUSP3: NovaScreen (NVS) Enzymatic Assay for human Dual Specificity Protein Phosphatase 3 (DUSP3) (AID 2283152; active = hit-call score of the fitted dose curve at least 0.9, where 1 is the maximum). Summed up: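 Cell-free fluorescence-intensity enzyme activity assay with recombinant protein and substrate; loss of signal fitted relative to DMSO baseline. Primary screen in duplicate at 25 uM, actives then run in concentration series; measured 0 h after dosing.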
Sequence of human Dual Specificity Protein Phosphatase 3 (DUSP3), DUSP3 (gene 1845) (P51452 whole entry, looked up): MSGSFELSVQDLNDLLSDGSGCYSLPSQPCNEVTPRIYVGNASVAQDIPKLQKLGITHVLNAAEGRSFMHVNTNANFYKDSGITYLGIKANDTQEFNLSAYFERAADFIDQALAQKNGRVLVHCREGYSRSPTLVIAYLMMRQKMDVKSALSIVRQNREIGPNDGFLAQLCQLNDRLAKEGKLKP

The structures appear in SMILES notation. Inconclusive results are not listed. The source made the active and inactive calls. The calls were made as follows, unless noted: active = hit-call score of the fitted dose curve at least 0.9, where 1 is the maximum; inactive = score below 0.9.

Sequence of human CYP19A1, CYP19A1 (gene 1588) (P11511 whole entry, looked up): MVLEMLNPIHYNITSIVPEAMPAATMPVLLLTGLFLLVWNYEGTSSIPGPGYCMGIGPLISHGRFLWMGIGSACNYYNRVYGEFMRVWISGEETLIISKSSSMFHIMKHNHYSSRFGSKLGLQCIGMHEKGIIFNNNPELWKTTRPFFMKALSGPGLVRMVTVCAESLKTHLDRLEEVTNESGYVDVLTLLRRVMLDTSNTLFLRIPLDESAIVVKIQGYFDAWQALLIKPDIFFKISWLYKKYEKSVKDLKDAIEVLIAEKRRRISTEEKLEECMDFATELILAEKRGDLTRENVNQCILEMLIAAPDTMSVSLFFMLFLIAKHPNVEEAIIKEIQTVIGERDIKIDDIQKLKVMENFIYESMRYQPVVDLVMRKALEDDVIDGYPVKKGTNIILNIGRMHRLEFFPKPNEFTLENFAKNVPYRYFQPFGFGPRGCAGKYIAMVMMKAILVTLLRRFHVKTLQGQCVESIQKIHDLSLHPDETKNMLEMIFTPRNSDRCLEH
Sequence of E-selectin (Homo sapiens) (P16581 whole entry, looked up): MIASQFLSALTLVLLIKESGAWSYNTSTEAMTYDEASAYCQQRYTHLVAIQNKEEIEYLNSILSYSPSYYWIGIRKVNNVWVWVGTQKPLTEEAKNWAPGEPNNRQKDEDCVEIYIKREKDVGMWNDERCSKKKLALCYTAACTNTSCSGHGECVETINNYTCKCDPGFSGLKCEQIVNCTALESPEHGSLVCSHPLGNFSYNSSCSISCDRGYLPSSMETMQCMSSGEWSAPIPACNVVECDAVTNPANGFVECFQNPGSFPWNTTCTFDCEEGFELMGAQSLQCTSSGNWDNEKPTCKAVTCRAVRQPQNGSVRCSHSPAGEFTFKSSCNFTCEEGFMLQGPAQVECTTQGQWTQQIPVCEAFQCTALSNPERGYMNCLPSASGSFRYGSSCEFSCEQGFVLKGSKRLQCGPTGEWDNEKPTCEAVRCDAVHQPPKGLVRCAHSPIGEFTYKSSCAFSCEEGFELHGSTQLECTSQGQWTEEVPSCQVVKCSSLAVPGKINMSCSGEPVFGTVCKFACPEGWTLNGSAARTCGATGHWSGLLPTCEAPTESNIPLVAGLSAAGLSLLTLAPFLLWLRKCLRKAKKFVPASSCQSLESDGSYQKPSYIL
Sequence of human Ephrin type-A Receptor 1 (EphA1), EPHA1 (gene 2041) (P21709 whole entry, looked up): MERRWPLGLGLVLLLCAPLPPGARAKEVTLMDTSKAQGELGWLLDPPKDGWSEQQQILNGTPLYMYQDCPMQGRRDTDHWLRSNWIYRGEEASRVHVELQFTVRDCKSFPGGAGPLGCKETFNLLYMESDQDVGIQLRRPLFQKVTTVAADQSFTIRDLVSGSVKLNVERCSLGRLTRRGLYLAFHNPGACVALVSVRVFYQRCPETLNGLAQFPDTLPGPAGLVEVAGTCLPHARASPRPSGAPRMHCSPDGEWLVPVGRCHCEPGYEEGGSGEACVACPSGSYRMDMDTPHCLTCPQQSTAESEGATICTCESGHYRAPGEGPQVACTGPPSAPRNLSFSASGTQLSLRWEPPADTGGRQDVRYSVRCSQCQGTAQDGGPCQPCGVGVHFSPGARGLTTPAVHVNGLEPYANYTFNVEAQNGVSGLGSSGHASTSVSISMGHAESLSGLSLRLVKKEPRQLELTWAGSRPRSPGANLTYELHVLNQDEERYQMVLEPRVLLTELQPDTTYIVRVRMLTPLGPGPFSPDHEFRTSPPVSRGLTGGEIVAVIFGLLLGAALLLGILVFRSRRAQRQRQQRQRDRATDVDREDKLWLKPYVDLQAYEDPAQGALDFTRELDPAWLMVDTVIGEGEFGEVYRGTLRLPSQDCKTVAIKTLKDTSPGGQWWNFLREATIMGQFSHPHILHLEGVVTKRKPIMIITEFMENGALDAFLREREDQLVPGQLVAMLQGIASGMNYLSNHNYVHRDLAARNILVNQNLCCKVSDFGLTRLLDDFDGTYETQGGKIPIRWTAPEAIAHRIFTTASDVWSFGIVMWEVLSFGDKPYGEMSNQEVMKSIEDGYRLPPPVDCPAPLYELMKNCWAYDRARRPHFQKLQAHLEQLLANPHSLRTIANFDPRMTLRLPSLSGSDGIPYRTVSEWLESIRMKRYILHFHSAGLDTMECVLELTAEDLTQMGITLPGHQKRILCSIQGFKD
Sequence of human CYP2D6, CYP2D6 (gene 1565) (P10635 whole entry, looked up): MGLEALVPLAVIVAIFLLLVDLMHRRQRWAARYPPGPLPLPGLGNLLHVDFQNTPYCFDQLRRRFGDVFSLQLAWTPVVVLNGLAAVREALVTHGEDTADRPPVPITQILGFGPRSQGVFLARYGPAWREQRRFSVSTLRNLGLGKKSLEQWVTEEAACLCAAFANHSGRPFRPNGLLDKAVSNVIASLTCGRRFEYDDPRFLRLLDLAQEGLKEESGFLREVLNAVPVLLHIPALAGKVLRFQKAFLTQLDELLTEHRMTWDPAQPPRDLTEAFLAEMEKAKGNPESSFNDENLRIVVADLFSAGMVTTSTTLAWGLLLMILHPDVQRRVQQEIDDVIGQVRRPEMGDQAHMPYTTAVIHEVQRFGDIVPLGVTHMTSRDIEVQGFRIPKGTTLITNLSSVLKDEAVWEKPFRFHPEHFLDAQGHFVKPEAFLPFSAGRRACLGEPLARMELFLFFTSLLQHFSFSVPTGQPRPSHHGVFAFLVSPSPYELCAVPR

For the compound `CCCCC(CC)COS(=O)(=O)O` (stereo unspecified), in test [1], the compound was called inactive.

For the compound `CCc1cccc(C)c1N(C(=O)CS(=O)(=O)O)C(C)COC` (stereo unspecified), the result in test [2], in [3], in test [4], in test [5] and in test [6] was inactive.

In general, AC50 refers to the concentration giving half of the maximal activity seen. Consider `CCCC(CC)c1ccccc1` (stereo unspecified), for which the AC50 in test [1] is 10.4 µM (active).

Take `Cc1cc(C)n(CO)n1`: the compound was called inactive in test [7]. The AC50 in [8] was 4.01 µM (active).

Regarding `Nc1cccc(N)n1`, the result in test [2], in test [3], in test [4], in test [5], in test [6] and in test [9] was inactive.

As for `Cc1ccc(C)c(OCCCC(C)(C)C(=O)O)c1`, the AC50 in test [1] was 15.6 µM (active).

`C=CCCCCCCCCC=O`: the outcome in [2], in test [3], in [4], in [5] and in test [6] was inactive. In addition, the AC50 in test [10] was 13.1 µM (active).

Take `C1CNCCN1`: the outcome in test [2], in test [3], in [4], in [5] and in test [6] was inactive.

On to `CCC1(C)C(=O)N(Cl)C(=O)N1Cl` (stereo unspecified), for which the outcome in test [2], in test [3], in test [4], in [5] and in test [6] was inactive.

For `CCOc1ccc(NC(N)=O)cc1`, the compound was called inactive in test [9].

On to `CC(=O)CC(=O)Nc1ccccc1C`, for which the result in test [9] was inactive.

Take `Clc1cc(Cl)c(Cl)c(Cl)c1Cl`: the outcome in test [2], in [3], in test [4], in [5] and in test [6] was inactive.

Turning to `C=CC(=O)NC(C)(C)C`, the outcome in test [2], in [3], in test [4], in test [5] and in test [6] was inactive. Further, in test [11], the AC50 was 13.6 µM (active).

`O=C(OCc1ccccc1)c1ccc(O)cc1`: the AC50 in [1] was 4.08 µM (active).

For `Oc1ccccc1Cc1ccccc1O`, the result in test [2], in test [3], in test [4], in [5] and in test [6] was inactive.
